Each structure is given as a SMILES string. This is part of a sample that, as a whole, favours compounds with a hit. Of some 83,000 tested, about 20% had one in any assay.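 Step 1: grow cells in 96-well plates. Step 2: add test compound at a single concentration. Step 3: incubate 48 h. Step 4: record percent growth.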 Unmarked numbers belong to inactive results. Calls of active or inactive are those of the source. Rule for the calls: active = growth percent below 10; inactive = the rest.

Holding throughout (experiment): NCI-60 one-dose screen, 48 h (100 = growth as untreated, 0 = no growth, -100 = all killed)
What all share (settings): 10 µM unless noted

Experiment [1] has as its system T-47D breast.
The test system of experiment [2] is BT-549 breast.
Experiment [3] relates to MDA-MB-435 melanoma.
Experiment [4] deals with SW-620 colon.
Experiment [5] deals with MCF7 breast.
Experiment [6] concerns HCT-116 colon.
The subject of experiment [7] is HCC-2998 colon.
The test system of experiment [8] is KM12 colon.

With `O=C(Nc1ccc([N+](=O)[O-])cc1)c1cc2ccccc2cc1O`, the growth in experiment [1] is 1.61% (active); in experiment [2], -14.2% (active); in experiment [3], 0.673% (active); in experiment [4], 4.63% (active); in experiment [5], 5.51% (active); in experiment [6], -39.7% (active). For the same molecule, the growth is 5.37% (active) in experiment [7] and 92.6% in experiment [8].

On to `CCCCCCCCCCCCCC1=NC(C)(C)CN1C(C)C`, for which the growth in experiment [1] was -22.3% (active); in experiment [2], 22.8%; in experiment [3], -57.3% (active); in experiment [4] it was -67.2% (active); in experiment [5] it was -41.3% (active); in experiment [6], -72.6% (active). In addition, the growth was -90.6% (active) in experiment [7] and -75.5% (active) in experiment [8].

Take `COc1ccc(-c2cnc(-c3ccncc3-c3cccc(OC)c3)o2)cc1`: the growth is 37.2% in experiment [1]; 37.1% in experiment [2]; 4.88% (active) in experiment [3]; 22.5% in experiment [4]; 16.4% in experiment [5]; 4.92% (active) in experiment [6]. Moreover, the growth was 17.3% in experiment [7] and -28.6% (active) in experiment [8].

For `CC(C)N(C(=S)SSC(=S)N(C(C)C)C(C)C)C(C)C`, the growth in experiment [1] was 86.8%; in experiment [2] it was 107%; in experiment [3], 99.6%; in experiment [4], 105%; in experiment [5], 90.3%; in experiment [6], 96.7%. The values for the growth in experiment [7] and in experiment [8] were 113% and 108%, respectively.

On to `Cc1cc(C#Cc2ccc(C(C)(C)C)cc2)ccc1-n1c(/C=C/c2c(Cl)cccc2Cl)nc2ccccc2c1=O`, for which the growth in experiment [1] was 82.5%; in experiment [2] it was 105%; in experiment [3] it was 98%; in experiment [4], 85.5%; in experiment [5], 85.9%; in experiment [6], 89.2%. Also, the growth in experiment [7] is 99.3%; in experiment [8], 98.6%.

In the case of `C=CCOC(=O)C1=C(C)NC2=C(C(=O)CC(C)(C)C2)C1c1ccc(OC)cc1` (stereo not given), the growth in experiment [1] was 99%; in experiment [2], 94.1%; in experiment [3], 105%; in experiment [4] it was 98.9%; in experiment [5], 97.4%; in experiment [6], 88.8%. Also, the growth is 116% in experiment [7] and 94.8% in experiment [8].

With `CCCCCCCCCCCC1=NC(C)(C)CN1C(C)C`, the growth is 36.3% in experiment [1]; 77.9% in experiment [2]; 11.2% in experiment [3]; 47.8% in experiment [4]; 27.8% in experiment [5]; 21.5% in experiment [6]. Further, the growth was -58.5% (active) in experiment [7] and 25.3% in experiment [8].

As to `COc1cc(C2CC(c3ccccc3)=NN2C=O)ccc1Oc1ccnc2cc(Cl)ccc12` (stereo not given), the growth in experiment [1] was 33.6%; in experiment [2] it was 46%; in experiment [3] it was 36%; in experiment [4] it was 87.9%; in experiment [5], 50.5%; in experiment [6], 54.7%. Besides, the growth is 87.4% in experiment [7] and 49.9% in experiment [8].

`COc1cc(NCC(O)CN(CC(C)C)CC(C)C)c2ncccc2c1` (stereo not given): the growth is 1.96% (active) in experiment [1]; 95.2% in experiment [2]; 107% in experiment [3]; 74.9% in experiment [4]; -25.6% (active) in experiment [5]; 80.2% in experiment [6]. Moreover, the growth in experiment [7] is 93.6%; in experiment [8] it was 96%.

As to `CCN1C(=O)N(CC)C2C1NC(=O)N2/N=C/C=C/c1ccccc1` (stereo not given), the growth in experiment [1] is 34.2%; in experiment [2], 52.1%; in experiment [3], -2.78% (active); in experiment [4], 24.2%; in experiment [5], 12%; in experiment [6], 19.6%. Moreover, the growth in experiment [7] is 64.2%; in experiment [8] it was 23.4%.

Take `Cc1c(C(=O)Nc2ccccc2F)sc2c(=O)[nH]cnc12`: the growth in experiment [1] is 90%; in experiment [2], 85.3%; in experiment [3], 6.84% (active); in experiment [4] it was 76.8%; in experiment [5], 76.9%; in experiment [6] it was 88.6%. The growth was 93.2% in experiment [7] and 61.8% in experiment [8].

Consider `CC(=O)NC1C(O[C@H]2C[C@H]3[C@@H]4CC=C5C[C@@H](O)CC[C@]5(C)[C@H]4CC[C@]3(C)[C@H]2[C@H](C)C(=O)CCC(C)C)OCC(O)C1O` (stereo not given in full), for which the growth in experiment [1] is 45.4%; in experiment [2] it was 31.3%; in experiment [3], 35.3%; in experiment [4] it was 49.4%; in experiment [5], 43.4%; in experiment [6], 31.8%. Further, the figures for the growth in experiment [7] and in experiment [8] were 89.5% and 70.1%, respectively.

As for `CC(C)[C@@]12C[C@@H](OC(=O)C3CO3)[C@@](C)(O1)[C@@H]1CC[C@@H](C)[C@H]1[C@@H]2OC(=O)/C=C/c1ccccc1` (stereo not given in full), the growth in experiment [1] was 58.8%; in experiment [2] it was 77.1%; in experiment [3], 109%; in experiment [4] it was 98.3%; in experiment [5], 85.7%; in experiment [6] it was 85.9%. The results for the growth in experiment [7] and in experiment [8] were 95% and 99.7%, respectively.

As to `COc1cc(C2CC(c3cccc(Nc4ccnc5cc(Cl)ccc45)c3)=NN2C=O)cc(OC)c1OC` (stereo not given), the growth was -4.07% (active) in experiment [1]; -36% (active) in experiment [2]; -68.1% (active) in experiment [3]; 13.1% in experiment [4]; 2.77% (active) in experiment [5]; 7.38% (active) in experiment [6]. The growth in experiment [7] was 37.4%; in experiment [8], 9.52% (active).

On to `COc1ccc(C(=O)C(CN(C)C)c2ccc(OC)cc2)cc1` (stereo not given), for which the growth in experiment [1] was 56.7%; in experiment [2], 2.74% (active); in experiment [3], 43.8%; in experiment [4], 11.9%; in experiment [5], 18.5%; in experiment [6], 14.7%. For the same molecule, the results for the growth in experiment [7] and in experiment [8] were 117% and 78%, respectively.

The values are drawn from PubChem BioAssay (NCI).
